# Assay results as given in the supplement of paper PMC8728848.
# About 410 targets per protein were measured; listed, in parts, are those with the strongest signals and a random draw of the rest.
# Columns and labels:
# Experiment in all cases: glycan array binding signal (z-score within array); higher = stronger binding
# Details in all cases: glycan notation: IUPAC condensed, linker removed
# [1] = target: Gal(b1-4)GlcNAc(b1-3)Gal(b1-4)GlcNAc(b1-3)Gal(b1-4)GlcNAc(b1-3)Gal(b1-4)GlcNAc(b1-3)Gal(b1-4)GlcNAc(b1-3)Gal(b1-4)GlcNAc(b1-2)Man(a1-3)[Gal(b1-4)GlcNAc(b1-3)Gal(b1-4)GlcNAc(b1-3)Gal(b1-4)GlcNAc(b1-3)Gal(b1-4)GlcNAc(b1-3)Gal(b1-4)GlcNAc(b1-3)Gal(b1-4)GlcNAc(b1-2)Man(a1-6)]Man(b1-4)GlcNAc(b1-4)GlcNAc
# How it was run: (§1)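 Columns mapping to the same glycan were averaged after glycan names were converted to IUPAC-condensed notation. The data come from 3228 arrays in the Consortium for Functional Glycomics database, limited to those with an available protein sequence. Binding is reported as a within-array Z-score averaged across arrays of one protein sequence and across linkers.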
# Gal3S(b1-4)GlcNAc = target: Gal3S(b1-4)GlcNAc
# How it was run: as §1
# Gal3S(b1-4)GlcNAc6S = target: Gal3S(b1-4)GlcNAc6S
# How it was run: as §1
# Gal6S(b1-4)GlcNAc6S = target: Gal6S(b1-4)GlcNAc6S
# How it was run: as §1
# GalNAc(b1-3)Gal = target: GalNAc(b1-3)Gal
# How it was run: as §1
# [2] = target: GalNAc(b1-4)GlcNAc(b1-2)Man(a1-3)[GalNAc(b1-4)GlcNAc(b1-2)Man(a1-6)]Man(b1-4)GlcNAc(b1-4)GlcNAc
# How it was run: as §1
# [3] = target: GlcNAc(b1-2)Gal(b1-3)GalNAc
# How it was run: as §1
# [4] = target: GlcNAc(b1-2)Man(a1-3)[GlcNAc(b1-2)Man(a1-6)]Man(b1-4)GlcNAc(b1-4)GlcNAc
# How it was run: as §1
# [5] = target: GlcNAc(b1-2)Man(a1-3)[GlcNAc(b1-4)][GlcNAc(b1-2)Man(a1-6)]Man(b1-4)GlcNAc(b1-4)GlcNAc
# How it was run: as §1
# [6] = target: GlcNAc(b1-2)[GlcNAc(b1-6)]Man(a1-6)[GlcNAc(b1-2)Man(a1-3)]Man(b1-4)GlcNAc(b1-4)[Fuc(a1-6)]GlcNAc
# How it was run: as §1
# [7] = target: GlcNAc(b1-3)Gal(b1-4)GlcNAc(b1-3)Gal(b1-4)GlcNAc(b1-3)Gal(b1-4)GlcNAc(b1-3)Gal(b1-4)GlcNAc(b1-2)Man(a1-3)[GlcNAc(b1-3)Gal(b1-4)GlcNAc(b1-3)Gal(b1-4)GlcNAc(b1-3)Gal(b1-4)GlcNAc(b1-3)Gal(b1-4)GlcNAc(b1-2)Man(a1-6)]Man(b1-4)GlcNAc(b1-4)[Fuc(a1-6)]GlcNAc
# How it was run: as §1
# GlcNAc(b1-6)GalNAc = target: GlcNAc(b1-6)GalNAc
# How it was run: as §1
# Kdn(a2-3)Gal(b1-4)Glc = target: Kdn(a2-3)Gal(b1-4)Glc
# How it was run: as §1
# [8] = target: Neu5Ac(a2-3)Gal(b1-3)GlcNAc(b1-6)GalNAc
# How it was run: as §1
# [9] = target: Neu5Ac(a2-3)Gal(b1-3)GlcNAc6S
# How it was run: as §1
# [10] = target: Neu5Ac(a2-3)Gal(b1-3)[Fuc(a1-4)]GlcNAc(b1-3)Gal(b1-3)[Fuc(a1-4)]GlcNAc
# How it was run: as §1
# [11] = target: Neu5Ac(a2-3)Gal(b1-4)GlcNAc(b1-2)[Neu5Ac(a2-3)Gal(b1-4)GlcNAc(b1-6)]Man(a1-6)[Neu5Ac(a2-3)Gal(b1-4)GlcNAc(b1-2)Man(a1-3)]Man(b1-4)GlcNAc(b1-4)GlcNAc
# How it was run: as §1
# [12] = target: Neu5Ac(a2-3)Gal(b1-4)[Fuc(a1-3)]GlcNAc(b1-6)[Gal(b1-3)]GalNAc
# How it was run: as §1
# [13] = target: Neu5Ac(a2-3)Gal6S(b1-4)GlcNAc
# How it was run: as §1
# [14] = target: Neu5Ac(a2-3)[GalNAc(b1-4)]Gal(b1-4)GlcNAc(b1-3)GalNAc
# How it was run: as §1
# [15] = target: Neu5Ac(a2-6)Gal(b1-3)GlcNAc(b1-3)[Gal(b1-4)GlcNAc(b1-6)]Gal(b1-4)Glc
# How it was run: as §1
# [16] = target: Neu5Ac(a2-6)Gal(b1-4)GlcNAc(b1-2)Man(a1-6)[Gal(b1-4)GlcNAc(b1-2)Man(a1-3)]Man(b1-4)GlcNAc(b1-4)GlcNAc
# How it was run: as §1
# [17] = target: Neu5Ac(a2-6)Gal(b1-4)GlcNAc(b1-2)[Neu5Ac(a2-6)Gal(b1-4)GlcNAc(b1-6)]Man(a1-6)[Neu5Ac(a2-6)Gal(b1-4)GlcNAc(b1-2)Man(a1-3)][GlcNAc(b1-4)]Man(b1-4)GlcNAc(b1-4)GlcNAc
# How it was run: as §1
# [18] = target: Neu5Ac(a2-8)Neu5Ac(a2-3)Gal(b1-4)GlcNAc
# How it was run: as §1
# [19] = target: Neu5Ac(a2-8)Neu5Ac(a2-8)Neu5Ac(a2-3)[GalNAc(b1-4)]Gal(b1-4)Glc
# How it was run: as §1
# Neu5Gc(a2-3)Gal(b1-4)Glc = target: Neu5Gc(a2-3)Gal(b1-4)Glc
# How it was run: as §1
# [20] = target: Neu5Gc(a2-3)Gal(b1-4)GlcNAc(b1-3)Gal(b1-4)GlcNAc(b1-2)Man(a1-3)[Neu5Gc(a2-3)Gal(b1-4)GlcNAc(b1-3)Gal(b1-4)GlcNAc(b1-2)Man(a1-6)]Man(b1-4)GlcNAc(b1-4)GlcNAc
# How it was run: as §1
# [21] = target: Neu5Gc(a2-3)Gal(b1-4)[Fuc(a1-4)]GlcNAc
# How it was run: as §1
binder,measurement,setting,value
EEA (Euonymus europaeus) (protein) MASTIIATGPTYRVYCRAAPNYNMIVGKGVAFLAPIDETNELQYWYKDDTYSYIKDEAGLPAFSLVNKATGLTLKHSNHHPVPVKLVTYNPNVVDESVLWSQADDRGDGYSAIRSLTNPASHLEAAPLNDWSYNGAIIMGGVWIDAYNQQWKIEPHTG,glycan array binding signal (z-score),[1],-0.159
same,glycan array binding signal (z-score),Gal3S(b1-4)GlcNAc,-0.217
same,glycan array binding signal (z-score),Gal3S(b1-4)GlcNAc6S,-0.14
same,glycan array binding signal (z-score),Gal6S(b1-4)GlcNAc6S,-0.097
same,glycan array binding signal (z-score),GalNAc(b1-3)Gal,-0.178
same,glycan array binding signal (z-score),[2],0.509
same,glycan array binding signal (z-score),[3],-0.138
same,glycan array binding signal (z-score),[4],-0.152
same,glycan array binding signal (z-score),[5],-0.242
same,glycan array binding signal (z-score),[6],-0.204
same,glycan array binding signal (z-score),[7],-0.221
same,glycan array binding signal (z-score),GlcNAc(b1-6)GalNAc,-0.056
same,glycan array binding signal (z-score),Kdn(a2-3)Gal(b1-4)Glc,-0.177
same,glycan array binding signal (z-score),[8],-0.187
same,glycan array binding signal (z-score),[9],-0.092
same,glycan array binding signal (z-score),[10],-0.246
same,glycan array binding signal (z-score),[11],-0.137
same,glycan array binding signal (z-score),[12],-0.043
same,glycan array binding signal (z-score),[13],-0.212
same,glycan array binding signal (z-score),[14],0.46
same,glycan array binding signal (z-score),[15],-0.232
same,glycan array binding signal (z-score),[16],-0.233
same,glycan array binding signal (z-score),[17],-0.179
same,glycan array binding signal (z-score),[18],-0.253
same,glycan array binding signal (z-score),[19],-0.063
same,glycan array binding signal (z-score),Neu5Gc(a2-3)Gal(b1-4)Glc,-0.084
same,glycan array binding signal (z-score),[20],-0.183
same,glycan array binding signal (z-score),[21],-0.482
